Assay results reported in PMC4336329 (PLoS ONE, 2015).
About 14,000 (4.5%) of roughly 310,000 compounds showed an effect of 50% or more. Effects have a minus sign here. Only a selection was taken, and strong results are over-represented in it overall.

molecular target: human ether-à-go-go-related gene (hERG) potassium channel (human, UniProt Q12809); experiment: primary screen, population patch clamp on CHO cells stably expressing hERG; higher = less effect of the substance
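Note: peak tail current of the secondary pulse compared with the same well before compound.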

human ether-à-go-go-related gene (hERG) potassium channel, sequence (Q12809 whole entry, looked up): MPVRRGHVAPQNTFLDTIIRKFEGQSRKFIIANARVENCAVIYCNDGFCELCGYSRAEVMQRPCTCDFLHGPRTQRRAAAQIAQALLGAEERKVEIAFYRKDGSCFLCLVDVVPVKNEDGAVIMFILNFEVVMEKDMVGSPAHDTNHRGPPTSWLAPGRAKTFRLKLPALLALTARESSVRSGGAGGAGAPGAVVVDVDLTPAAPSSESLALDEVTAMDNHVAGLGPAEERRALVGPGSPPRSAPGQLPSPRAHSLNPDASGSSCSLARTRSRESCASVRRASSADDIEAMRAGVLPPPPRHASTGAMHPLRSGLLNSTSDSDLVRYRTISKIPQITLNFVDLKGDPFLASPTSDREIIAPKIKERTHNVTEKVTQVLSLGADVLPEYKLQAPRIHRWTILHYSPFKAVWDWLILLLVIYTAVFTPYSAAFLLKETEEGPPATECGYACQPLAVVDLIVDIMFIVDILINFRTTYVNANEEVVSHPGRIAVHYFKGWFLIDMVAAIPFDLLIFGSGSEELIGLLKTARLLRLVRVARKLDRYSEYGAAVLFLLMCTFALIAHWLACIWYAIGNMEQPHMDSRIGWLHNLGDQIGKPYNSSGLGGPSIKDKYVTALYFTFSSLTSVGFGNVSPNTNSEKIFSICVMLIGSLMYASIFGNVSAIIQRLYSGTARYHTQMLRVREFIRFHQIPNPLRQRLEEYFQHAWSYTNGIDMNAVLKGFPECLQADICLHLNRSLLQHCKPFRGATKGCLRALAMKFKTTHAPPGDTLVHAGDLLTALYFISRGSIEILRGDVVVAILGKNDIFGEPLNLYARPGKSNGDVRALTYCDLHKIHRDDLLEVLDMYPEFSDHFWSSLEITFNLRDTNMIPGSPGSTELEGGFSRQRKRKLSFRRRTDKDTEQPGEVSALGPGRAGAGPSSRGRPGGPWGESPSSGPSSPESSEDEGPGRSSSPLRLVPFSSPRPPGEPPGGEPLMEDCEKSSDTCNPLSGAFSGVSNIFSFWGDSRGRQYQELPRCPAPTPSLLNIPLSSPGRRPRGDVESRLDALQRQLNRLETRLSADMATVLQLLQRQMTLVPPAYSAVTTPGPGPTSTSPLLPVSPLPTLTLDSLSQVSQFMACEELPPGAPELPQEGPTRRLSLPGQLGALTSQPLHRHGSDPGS

Structure (SMILES)	hERG current change (%, negative = inhibition) at 10uM
OCCCNc1nnc(-c2ccccc2)c2ccccc12	2.95%
CCCN(C(=O)c1c(-c2ccccc2)noc1C)c1c(N)n(Cc2ccccc2)c(=O)[nH]c1=O	1.43%
CCOC(=O)c1c(C)oc2ccc(OC(=O)N3CCOCC3)cc12	-16.1%
CS(=O)(=O)O.Cc1c(O)cccc1C(=O)N[C@@H](CSc1ccccc1)[C@H](O)CN1C[C@H]2CCCC[C@H]2C[C@H]1C(=O)NC(C)(C)C	-4.69%
O=C(c1ccco1)N1CCN(c2nc(C3CC3)nc3sc4c(c23)CCCC4)CC1	-29.7%
Cc1sc2ncnc(N3CCCCC3C)c2c1C (stereo not drawn)	-13.6%
CCCNS(=O)(=O)c1ccc(CCC(=O)N2CCN(CC)CC2)cc1	-1.72%
O=C1CC(N2CCN(c3ccc(O)cc3)CC2)C(=O)N1Cc1cccs1 (stereo not drawn)	-7.15%
CCN(CC(=O)Nc1ccc(OC)cc1)C(=O)c1cc2c(s1)CCCCC2	16.3%
O=S(=O)(c1ccc(Cl)cc1)N1CCC(O)(CN2CCN(Cc3ccccc3)CC2)CC1	-75.8%
CCC1C=C(c2ccccc2)C=CN=C1N(CC)CC (stereo not drawn)	-61.6%
Cc1cc(C(=O)NCC(=O)OCC(=O)Nc2ccc(OC(F)F)cc2)ccc1[N+](=O)[O-]	-67.8%
O=C(CCC(=O)N1CCOc2ccccc21)NC1CCN(Cc2ccccc2)CC1	-51%
CCN(CC)CC(=O)NN(Cc1ccccc1)c1ccccc1.O=C(O)C(=O)O	-73.6%
CC(C)CC(=O)NC(=S)N1CCN(c2ccc([N+](=O)[O-])cc2Cl)CC1	-30.9%
COc1ccc(Cl)cc1NC(=O)CCCN1C(=O)CCC1=O	14.4%
Cc1cccc(C)c1NS(=O)(=O)c1ccc(NC(=O)c2ccc(Cl)c([N+](=O)[O-])c2)cc1	13.9%
COc1cc(C(CC(=O)N2CCN(c3ccccc3)CC2)c2c(OC)cc(OC)c3ccc(=O)oc23)cc(OC)c1OC (stereo not drawn)	-29%
Cc1ccc(S(=O)(=O)N2CCOC23CCN(C(=O)c2ccc(Cl)cc2Cl)CC3)cc1	-48.1%
Cc1cc2nc(-c3cccnc3SCC(=O)NCc3ccco3)[nH]c2cc1C	-5.15%

Structure (SMILES)	hERG current change (%, negative = inhibition) at 10uM
Cc1ccc(C(=O)CCC(=O)N2CCC(C(N)=O)CC2)cc1	32%
O=C(Oc1ccc(Cl)cc1)c1ccc(COC(=O)c2cnccn2)cc1	14.9%
CC1C(c2ccccc2)C(C#N)(C#N)C2(C#N)C(=O)NC1(N)C2C (stereo not drawn)	-3.25%
CON=C1CCN(c2ncc(C(F)(F)F)cc2Cl)CC1	-5.78%
O=C(NCC(=O)N1CCN(c2ncc(C(F)(F)F)cc2Cl)CC1)c1ccc(Br)o1	-50.6%
O=C(NCc1ccco1)c1ccccc1NS(=O)(=O)c1cccs1	3.9%
COc1ccc(NC(=O)/C(=C/c2cccs2)NC(=O)c2ccco2)cc1	-21.1%
C=CCn1c(SCC(=O)Nc2ccc(F)cc2F)nnc1-c1cnccn1	-58.8%
CN(CCn1ccnc1)Cc1cn(-c2ccccc2)nc1-c1ccc2c(c1)OCO2	-62.9%
Cc1cccc(OCC(O)Cn2c(N3CCCCC3)nc3c2c(=O)[nH]c(=O)n3C)c1 (stereo not drawn)	13%
Cc1nc2ncnn2c(N2CCCC(C(=O)Nc3ccccc3Br)C2)c1C (stereo not drawn)	-60.2%
CN(C(=O)COC(=O)c1nc(Cl)ccc1Cl)c1ccccc1	17.6%
Cc1ccc2oc(=O)c3cc(C(=O)NCCCN4CC(C)CC(C)C4)sc3c2c1 (stereo not drawn)	-49.2%
COc1ccc(C(=O)CN2C(=O)c3ccccc3C2=O)cc1	7.16%
CC(C)CNC(CC(=O)Nc1cccc([N+](=O)[O-])c1)C(=O)O (stereo not drawn)	-1.01%
Cc1c(C(=O)NCCN2CCCC(O)C2)oc2c(F)cccc12 (stereo not drawn)	-1.78%
CC1(C)C[C@H](O)[C@]2(CO)CC[C@]3(C)C(=CCC4[C@@]5(C)CC[C@H](O)C(C)(C)C5CC[C@]43C)[C@@H]2C1 (stereo partly drawn)	-13.9%
O=C(O)c1cccc(NC(=O)C23CC4CC(C2)CC(n2cnc(Cl)n2)(C4)C3)c1	6.02%
CCCS(=O)(=O)N1CCCC(C(=O)NCc2ccc(C)cc2)C1 (stereo not drawn)	4.91%
Cc1ccc(C)c(Nc2cc(C)nc3ccccc23)c1	-49.5%

Structure (SMILES)	hERG current change (%, negative = inhibition) at 10uM
Cc1cc(N2CCC(C(=O)Nc3ccc(F)cc3)CC2)nc(-c2ccccc2)n1	-32.9%
Nc1nc(CN2CCN(c3cccc(Cl)c3)CC2)nc(N2CCCc3ccccc32)n1	-6.96%
Cc1cccc(N2CCN(C(=O)c3ccc(CS(=O)Cc4ccc(Cl)cc4)o3)CC2)c1C (stereo not drawn)	-57%
Cc1ccc(C)c(S(=O)(=O)N2CCCCC2CCNC(=O)C(=O)NCc2ccco2)c1 (stereo not drawn)	-21.8%
CC(=O)c1ccc(N2CCN(c3ccc(S(=O)(=O)NCCCN(C)C)cc3[N+](=O)[O-])CC2)cc1	-18.1%
Cc1cc(C)n(-c2nc(NCCCN(C)C)c3c4c(sc3n2)COC(C)(C)C4)n1	-14.1%
O=C(O)c1ccc2c(c1)SC1=NS(=O)(=O)CCN12	8.48%
CCOc1cccc(OCCOCCN(C)C)c1.O=C(O)C(=O)O	0.719%
CCOc1ccc(CNC(=O)C(C)n2nc(C)c3c(C)n(-c4ccccc4)nc3c2=O)cc1 (stereo not drawn)	-16.1%
CCCCCCCNC(=O)C1(CC2CC(c3cccc(Br)c3)=NO2)CCN(C(=O)C2(C)CC2)CC1 (stereo not drawn)	-26%
O=S(=O)(c1ccc(F)cc1)N1CCC2(CC1)OCCN2S(=O)(=O)c1cccs1	-10.9%
O=C(NCC1CCCO1)c1ccc(S(=O)(=O)N2CCC(c3nc4ccc(Cl)cc4[nH]3)CC2)cc1 (stereo not drawn)	-18%
Cc1cc(C)c(C)c(S(=O)(=O)NCc2ccc(C(=O)N3CCN(C)CC3)cc2)c1C	-4.7%
O=C(NCC1CCCCC1)C1(CC2CC(c3ccc(Cl)cc3)=NO2)CCNCC1 (stereo not drawn)	-71.6%
COC(=O)c1sccc1NC(=S)Nc1cc(OC)ccc1OC	30.4%
CN1CCN(/N=C/c2nc(-c3ccc(Cl)cc3)n3ccccc23)CC1	-62.1%
COc1ccc2[nH]c(CN3CCC(n4nccc4NC(=O)C4CC4)CC3)c(C)c2c1	-63.3%
OCCC1CN(Cc2nc(-c3ccccc3)cs2)CCN1Cc1ccc(F)cc1 (stereo not drawn)	-69.8%
CCN(C(=O)CSc1nc2ccccc2c(=O)n1CCOC)C1CCS(=O)(=O)C1 (stereo not drawn)	-61.2%
CCn1c(CNC(=O)c2cccnc2)cc2ccccc21	2.41%
